In PubChem BioAssay (Tox21):
Values joined by “and” are separate entries in the source; they are usually repeats but may differ in a detail not shown here. Equal entries are not always repeated. Results filed as inconclusive are left out. A call without a number means that no potency is given here. More than one record can exist for a structure, and the calls need not agree. Active and inactive are the calls of the source. Unless noted, calls follow the shape of the full dose curve.

Assays:
[1] = Nuclear factor erythroid 2-related factor 2/antioxidant responsive element (Nrf2/ARE) small molecule agonists: luciferase reporter gene qHTS assay in human keratinocytes (AID 1919969); also: nearly all actives have a fitted effect of over 35% in size; also: potency is read from the fitted curve at half-maximal effect
[2] = biological target: Gonadotropin-releasing hormone receptor (Homo sapiens) (UniProt P30968); test: Human gonadotropin-releasing hormone receptor (GnRHR) small molecule agonists, calcium flux assay in GnRHR-HEK293 cells (AID 1920063); also: nearly all actives have a fitted effect of over 35% in size; also: potency is read from the fitted curve at half-maximal effect
Chain of Gonadotropin-releasing hormone receptor (Homo sapiens) (P30968 whole entry, looked up): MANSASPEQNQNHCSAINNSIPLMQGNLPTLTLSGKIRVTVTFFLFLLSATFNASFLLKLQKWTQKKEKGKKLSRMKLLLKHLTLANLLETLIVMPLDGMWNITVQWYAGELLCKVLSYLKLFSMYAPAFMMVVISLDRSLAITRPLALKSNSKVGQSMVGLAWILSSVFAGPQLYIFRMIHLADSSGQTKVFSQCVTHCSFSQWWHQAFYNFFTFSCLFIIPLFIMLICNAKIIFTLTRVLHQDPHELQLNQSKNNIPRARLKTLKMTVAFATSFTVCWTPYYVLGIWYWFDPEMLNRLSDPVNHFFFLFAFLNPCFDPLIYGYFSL
Method in brief: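 Calcium flux, agonist mode, human GnRHR stably integrated in HEK293; dye 1 h at 37 C before compound; Ex/Em=480/540 kinetic read, 3 min; 15 concentrations, triplicate.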

[3] = biological target: KiSS-1 receptor (Homo sapiens) (UniProt Q969F8); test: Human kisspeptin (KISS1R) small molecule agonists, calcium flux assay in KISS1R-HEK293 cells (AID 1920064; active = well fitted activation curve with a large enough effect in the repeat runs)
Chain of KiSS-1 receptor (Homo sapiens) (Q969F8 whole entry, looked up): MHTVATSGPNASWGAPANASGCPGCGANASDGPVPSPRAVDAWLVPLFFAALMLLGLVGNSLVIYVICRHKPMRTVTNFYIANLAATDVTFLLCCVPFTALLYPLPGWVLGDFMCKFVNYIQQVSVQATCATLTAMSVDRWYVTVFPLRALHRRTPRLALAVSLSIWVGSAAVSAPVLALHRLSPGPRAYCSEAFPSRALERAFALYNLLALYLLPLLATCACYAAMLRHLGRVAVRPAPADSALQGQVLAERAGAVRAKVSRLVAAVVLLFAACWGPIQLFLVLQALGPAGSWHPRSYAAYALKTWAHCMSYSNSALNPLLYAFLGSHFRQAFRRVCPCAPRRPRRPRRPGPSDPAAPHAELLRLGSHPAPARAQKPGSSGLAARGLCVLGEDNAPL
Method in brief: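 Triplicate 15-concentration series were applied to dye-loaded human KISS1R HEK293 cells, and agonist-evoked calcium fluorescence was captured for 3 min.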

[4] = G protein-coupled receptor (GPCR) small molecule agonists, calcium flux assay: HEK293 wild type cell line counter screen (AID 1920065); also: potency is read from the fitted curve at half-maximal effect
Method in brief: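 Non-specific calcium responders were flagged by adding DMSO-dissolved compounds to dye-loaded cells and reading 480/540 nm fluorescence each second for 3 min; ATP served as positive control.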

[5] = p53 small molecule agonists, cell-based qHTS assay with human liver microsomes: qHTS cell viability counter screen (AID 1963579); also: nearly all actives have a fitted effect of over 45% in size; also: potency is read from the fitted curve at half-maximal effect
Method in brief: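 Metabolically activated exposure: compounds, human liver microsomes and NADPH (0.5 mg/mL final apiece) were added to p53RE-bla cells seeded 5 h earlier, left 16 h at 37 C, and then assessed for viability by CellTiter-Glo luminescence.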

[6] = p53 small molecule agonists, cell-based qHTS assay: qHTS cell viability counter screen (AID 1963581); also: nearly all actives have a fitted effect of over 45% in size; also: potency is read from the fitted curve at half-maximal effect
Method in brief: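 Multiplexed with the reporter read, a CellTiter-Glo step (30 min, room temperature) gauges ATP-based viability of HCT-116 p53RE-bla cells after 16 h compound incubation at 37 C.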

[7] = biological target: 5-hydroxytryptamine receptor 2A (Homo sapiens) (UniProt P28223); test: 5-hydroxytryptamine receptor 2A (HTR2A) small molecule antagonists, cell-based qHTS assay (AID 1963586); also: nearly all actives have a fitted effect of over 45% in size
Chain of 5-hydroxytryptamine receptor 2A (Homo sapiens) (P28223 whole entry, looked up): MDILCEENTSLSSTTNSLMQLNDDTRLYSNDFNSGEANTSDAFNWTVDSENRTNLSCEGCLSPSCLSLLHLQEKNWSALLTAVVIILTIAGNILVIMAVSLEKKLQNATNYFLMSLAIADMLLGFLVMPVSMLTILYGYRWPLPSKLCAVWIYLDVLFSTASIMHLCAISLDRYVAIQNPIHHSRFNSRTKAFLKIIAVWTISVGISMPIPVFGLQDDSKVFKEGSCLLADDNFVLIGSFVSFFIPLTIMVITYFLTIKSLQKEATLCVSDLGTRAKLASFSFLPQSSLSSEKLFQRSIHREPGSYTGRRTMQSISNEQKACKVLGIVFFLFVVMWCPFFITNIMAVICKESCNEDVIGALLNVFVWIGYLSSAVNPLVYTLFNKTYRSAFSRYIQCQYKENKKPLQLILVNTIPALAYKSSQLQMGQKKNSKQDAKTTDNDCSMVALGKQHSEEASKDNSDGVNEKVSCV
Method in brief: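 CHO cells stably expressing human HTR2A were plated for 18 h at 37 C, then loaded with calcium dye for 1 h. Compounds were preincubated 5 min at room temperature before DOI (4 nM solution) was added. Kinetic fluorescence was read for 3 min.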

[8] = biological target: 5-hydroxytryptamine receptor 2A (Homo sapiens) (UniProt P28223); test: 5-hydroxytryptamine receptor 2A (HTR2A) small molecule agonists, cell-based qHTS assay (AID 1963587); also: nearly all actives have a fitted effect of over 30% in size; also: potency is read from the fitted curve at half-maximal effect
Method in brief: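 Kinetic calcium-flux fluorescence (2 min, 1 sec intervals) after compound addition in agonist mode. HTR2A-CHO cells were cultured 18 h, then dye-loaded 1 h at 37 C.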

[9] = biological target: Muscarinic acetylcholine receptor M1 (Homo sapiens) (UniProt P11229); test: Cholinergic receptor muscarinic 1 (CHRM1) small molecule agonists, cell-based qHTS assay (AID 1963589); also: nearly all actives have a fitted effect of over 35% in size; also: potency is read from the fitted curve at half-maximal effect
Chain of Muscarinic acetylcholine receptor M1 (Homo sapiens) (P11229 whole entry, looked up): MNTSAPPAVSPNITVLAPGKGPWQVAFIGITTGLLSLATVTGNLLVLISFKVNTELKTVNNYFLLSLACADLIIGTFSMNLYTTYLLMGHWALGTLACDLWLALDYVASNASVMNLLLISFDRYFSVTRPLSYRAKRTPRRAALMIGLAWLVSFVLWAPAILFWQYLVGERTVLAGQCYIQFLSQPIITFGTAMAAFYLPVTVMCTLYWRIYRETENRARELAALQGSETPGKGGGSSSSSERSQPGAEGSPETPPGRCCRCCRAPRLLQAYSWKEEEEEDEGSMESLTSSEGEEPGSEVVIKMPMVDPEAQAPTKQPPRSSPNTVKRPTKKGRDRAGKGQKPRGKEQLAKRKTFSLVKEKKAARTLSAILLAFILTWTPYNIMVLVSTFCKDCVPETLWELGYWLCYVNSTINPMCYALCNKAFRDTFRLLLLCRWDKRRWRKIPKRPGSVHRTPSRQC
Method in brief: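 qHTS, 15-point titration, 3 independent runs: compounds pin-transferred onto dye-loaded CHRM1-CHO cells (human M1), calcium fluorescence followed every second to detect agonism.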

[10] = biological target: Beta-2 adrenergic receptor (Homo sapiens) (UniProt P07550); test: Adrenergic beta2 receptor (ADRB2) small molecule antagonists, cell-based qHTS assay (AID 1963592); also: nearly all actives have a fitted effect of over 50% in size; also: potency is read from the fitted curve at half-maximal effect
Chain of Beta-2 adrenergic receptor (Homo sapiens) (P07550 whole entry, looked up): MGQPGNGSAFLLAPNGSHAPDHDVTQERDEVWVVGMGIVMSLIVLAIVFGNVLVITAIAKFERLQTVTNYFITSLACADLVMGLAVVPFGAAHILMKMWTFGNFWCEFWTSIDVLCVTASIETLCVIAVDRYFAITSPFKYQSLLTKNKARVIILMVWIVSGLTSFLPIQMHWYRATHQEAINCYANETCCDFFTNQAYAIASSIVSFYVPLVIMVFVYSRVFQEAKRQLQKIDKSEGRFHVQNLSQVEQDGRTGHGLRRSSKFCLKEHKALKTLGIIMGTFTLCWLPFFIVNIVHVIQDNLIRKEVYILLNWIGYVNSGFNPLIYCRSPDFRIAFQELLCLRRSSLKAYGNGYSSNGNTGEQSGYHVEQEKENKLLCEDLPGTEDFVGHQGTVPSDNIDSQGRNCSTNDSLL
Method in brief: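 Assay format: CHO-ADRB2 cells, 18-20hr seeding at 37C/5% CO2, then compound plus 1nM isoproterenol agonist mix for 0.5hr RT. Homogeneous time-resolved fluorescence cAMP detection after 1hr, expressed as 665/615 nm ratio.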

[11] = biological target: Beta-2 adrenergic receptor (Homo sapiens) (UniProt P07550); test: Adrenergic beta2 receptor (ADRB2) small molecule agonists, cell-based qHTS assay (AID 1963593);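 also: CHO cells stably overexpressing human ADRB2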
Method in brief: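 CHO cells stably over-expressing ADRB2 were plated overnight at 37C, then dosed with compounds plus a stimulation mix containing 100uM IBMX and 25uM Ro-20-1724 for 0.5hr at room temperature. cAMP was measured by HTRF competition, 1hr.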

[12] = biological target: D(2) dopamine receptor (Homo sapiens) (UniProt P14416); test: Dopamine D2 receptor (DRD2) small molecule agonists, cell-based qHTS assay (AID 1963594); also: nearly all actives have a fitted effect of over 35% in size
Chain of D(2) dopamine receptor (Homo sapiens) (P14416 whole entry, looked up): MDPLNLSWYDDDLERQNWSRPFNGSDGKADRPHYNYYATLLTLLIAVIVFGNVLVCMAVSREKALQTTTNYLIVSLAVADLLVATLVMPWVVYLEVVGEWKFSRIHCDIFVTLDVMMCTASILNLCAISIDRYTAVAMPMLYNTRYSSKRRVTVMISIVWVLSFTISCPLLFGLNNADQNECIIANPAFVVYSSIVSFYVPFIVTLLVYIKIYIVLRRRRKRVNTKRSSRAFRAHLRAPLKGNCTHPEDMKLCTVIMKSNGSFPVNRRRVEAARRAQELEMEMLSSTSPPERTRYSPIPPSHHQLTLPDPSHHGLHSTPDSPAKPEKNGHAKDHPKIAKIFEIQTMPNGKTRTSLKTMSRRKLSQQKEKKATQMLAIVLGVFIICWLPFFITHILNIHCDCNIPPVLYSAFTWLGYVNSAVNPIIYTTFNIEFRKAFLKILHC
Method in brief: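 cAMP accumulation in DRD2-HEK293 cells measured by HTRF after 1 h detection; compounds added 10 min before NKH477 (200nM […]) forskolin-analogue stimulation, 30 min at room temperature, with Ro20-1724 present at 0.1 mM final.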

[13] = biological target: D(2) dopamine receptor (Homo sapiens) (UniProt P14416); test: Dopamine D2 receptor (DRD2) small molecule antagonists, cell-based qHTS assay (AID 1963595; active = well fitted inhibition curve with a large enough effect in the signal ratio in the repeat runs, with a control signal flat; the % refers to the signal ratio)
Method in brief: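 Cells were plated and grown for 24 h at 37 °C. Ro20-1724 (0.1 mM final) went in first, then compound for 10 min. NKH477 (200 nM) with quinpirole (12 nM) followed for 30 min at RT, then HTRF detection reagents for 1 h.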

[14] = p53 small molecule agonists, cell-based qHTS assay with rat liver microsomes: qHTS cell viability counter screen (AID 1963580); also: nearly all actives have a fitted effect of over 45% in size; also: potency is read from the fitted curve at half-maximal effect
Method in brief: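 Cytotoxicity counter screen: intracellular ATP read by CellTiter-Glo luminescence in the p53 reporter wells. HCT-116 p53RE-bla cells were treated for 16 h at 37 C alongside rat liver microsomes and NADPH, each 0.5 mg/mL final.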

[15] = biological target: Muscarinic acetylcholine receptor M1 (Homo sapiens) (UniProt P11229); test: Cholinergic receptor muscarinic 1 (CHRM1) small molecule antagonists, cell-based qHTS assay (AID 1963588); also: nearly all actives have a fitted effect of over 40% in size; also: potency is read from the fitted curve at half-maximal effect
Method in brief: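 Compounds were tested at 15 concentrations in three independent runs. Dye-loaded CHRM1-CHO cells were exposed 5 min at room temperature before stimulation by acetylcholine added at 50nM. Intracellular calcium was read kinetically on FDSS for 3 min.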

[16] = cAMP Responsive Elements (CRE) small molecule agonists, cell-based qHTS assay (AID 1963590)
Method in brief: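 Quantitative HTS for CRE agonists: HEK 293T CRE-bla cells, overnight plating, 3 h compound incubation at 37 C/5% CO2, then 2 h room-temperature LiveBLAzer B/G FRET substrate loading.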

[17] = cAMP Responsive Elements (CRE) small molecule antagonists, cell-based qHTS assay (AID 1963591; active = well fitted inhibition curve with a large enough effect in the signal ratio in the repeat runs, not every such curve was filed as active; the % refers to the signal ratio)
Method in brief: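 Fluorescence intensity from cleaved LiveBLAzer B/G substrate (2 h, room temperature) quantified CRE-bla activity in HEK 293T cells exposed 3 h to compound with 0.25 uM final NKH477.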

[18] = p53 small molecule agonists, cell-based qHTS assay with human liver microsomes (AID 1963577);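 also: p53 response element beta-lactamase reporter cells with liver microsomes plus NADPH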
Method in brief: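 In this qHTS, p53 response-element beta-lactamase cells receive test compound together with a microsome/NADPH activating system (0.5 mg/mL final each) and are incubated 16 h at 37 C before LiveBLAzer fluorescence detection.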

[19] = p53 small molecule agonists, cell-based qHTS assay with rat liver microsomes (AID 1963578)
Method in brief: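 Agonist mode in p53RE-bla reporter cells, with compounds co-incubated 16 h at 37 C alongside 0.5 mg/mL rat liver microsomes and 0.5 mg/mL NADPH (final), followed by a 2 h LiveBLAzer detection step.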

[20] = p53 small molecule agonists, cell-based qHTS assay (AID 1963582; active = well fitted activation curve with a large enough effect in the signal ratio in the repeat runs, not every such curve was filed as active; the % refers to the signal ratio)
Method in brief: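 Beta-lactamase reporter cells (p53RE-bla) treated with compounds for 16 h at 37 C; FRET substrate, 2 h, room temperature; fluorescence intensity.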

SMILES | Potency [1] | Potency [2] | Potency [3] | Potency [4] | Potency [5] | Potency [6] | Potency [7] | Potency [8] | Potency [9] | Potency [10] | Potency [11] | Potency [12] | Potency [13] | Potency [14] | Potency [15] | Potency [16] | Potency [17] | Potency [18] | Potency [19] | Potency [20]
C[C@H]1O[C@@H](O[C@H]2CC[C@@]3(C)[C@H](CC[C@@H]4[C@@H]3C[C@@H](O)[C@]3(C)[C@@H](C5=CC(=O)OC5)CC[C@]43O)C2)C[C@H](O)[C@@H]1O[C@H]1C[C@H](O)[C@H](O[C@H]2C[C@H](O)[C@H](O[C@@H]3O[C@H](CO)[C@@H](O)[C@H](O)[C@H]3O)[C@@H](C)O2)[C@@H](C)O1 | 0.531 µM (active) | inactive | inactive | inactive | inactive | 0.251 µM (active) | inactive | inactive | inactive | inactive | inactive | inactive | inactive | – | – | – | – | – | – | –
CCCCCCC(O)CCCCCCCCCCC(=O)O (stereo unspecified) | inactive | inactive | inactive | inactive | – | inactive | inactive | 3.9 µM (active) and inactive | inactive | inactive | inactive | inactive | inactive | inactive | inactive | inactive | inactive | – | – | –
COC1=C(OC)C(=O)C(CCCCCCCCCCO)=C(C)C1=O | 10.6 µM (active) | inactive | inactive | inactive | – | – | – | – | – | inactive | inactive | inactive | inactive | inactive | – | – | inactive | – | – | –
Cc1ccc(C(=O)O)cc1[N+](=O)[O-] | inactive | inactive | inactive | inactive | inactive | inactive | inactive | inactive | inactive | inactive | – | inactive | inactive | – | inactive | inactive | inactive | – | – | –
Cc1ccc(Nc2nccc(N(C)c3ccc4c(C)n(C)nc4c3)n2)cc1S(N)(=O)=O | 4.22 µM (active) | inactive | inactive | inactive | – | – | inactive | inactive | inactive | 26.6 µM (active) | – | – | inactive | – | inactive | – | – | – | – | –
Brc1cc(-c2ccc(Br)c(Br)c2Br)cc(Br)c1Br | inactive | inactive | inactive | inactive | inactive | inactive | inactive | inactive | inactive | inactive | inactive | inactive | inactive | – | inactive | – | inactive | – | – | –
CCC1OCC(COc2ccc(Oc3ccccc3)cc2)O1 (stereo unspecified) | 68.6 µM (active) | inactive | – | inactive | – | – | inactive | inactive | inactive | inactive | – | inactive | inactive | – | – | inactive | inactive | inactive | inactive | inactive
CC1(C)O[C@@H]2C[C@H]3[C@@H]4CCC5=CC(=O)C=C[C@]5(C)[C@H]4[C@@H](O)C[C@]3(C)[C@]2(C(=O)CO)O1 | inactive | inactive | – | inactive | – | – | – | – | inactive | inactive | inactive | inactive | – | inactive | inactive | – | – | inactive | – | inactive
CCCCN(CCCC)c1ccc(C(=O)c2ccccc2C(=O)O)c(O)c1 | inactive | inactive | – | – | 16.4 µM (active) | 20.6 µM (active) | – | 55.5 µM (active) | 49.4 µM (active) | inactive | – | inactive | – | 41.2 µM (active) | – | – | – | inactive | inactive | –
Oc1c(Cl)cc(Cl)c2cccnc12 | 0.188 µM (active) | – | inactive | inactive | inactive | inactive | inactive | inactive | inactive | inactive | – | inactive | inactive | inactive | inactive | – | – | inactive | inactive | –
Nc1cc(Cl)c([N+](=O)[O-])cc1O | inactive | inactive | – | inactive | – | inactive | inactive | inactive | inactive | inactive | – | inactive | inactive | inactive | inactive | inactive | inactive | inactive | inactive | inactive
O=C1c2ccccc2C(=O)c2c(O)c(O)cc(O)c21 | inactive | – | inactive | inactive | inactive | inactive | inactive | inactive | inactive | inactive | inactive | – | inactive | inactive | inactive | – | – | inactive | inactive | –
COc1ccc2nc(S(=O)Cc3ncc(C)c(OC)c3C)[nH]c2c1 (stereo unspecified) | 67.8 µM (active) and 26.6 µM (active) | inactive | inactive | – | inactive | inactive | – | – | – | inactive | – | inactive | inactive | inactive | – | – | inactive | – | – | –
O=C(N/N=C/c1ccccc1O)c1ccncc1 | 6.68 µM (active) | inactive | – | inactive | 7.93 µM (active) | inactive | – | inactive | inactive | – | – | – | – | inactive | – | inactive | inactive | inactive | inactive | inactive
CC(C)(C)c1cc(O)c(C(C)(C)C)cc1O | 15.4 µM (active) | 5.49 µM (active) | – | 34.7 µM (active) | inactive | inactive | – | 1.1 µM (active) | 11 µM (active) | inactive | inactive | inactive | inactive | inactive | 18.8 µM (active) | inactive | inactive | – | inactive | –
